The values below come from PubChem BioAssay (NCATS).

Results filed as inconclusive are left out. Where a call stands in place of a potency, no number is given. Calls of active or inactive are those of the source. The call rests on the fitted dose curve; in most records, active means well fitted curve in the direction sought with a large enough effect; inconclusive means small, poorly fitted or top-dose-only effect, or another doubt; inactive means no such curve, though single readings can be large; an effect the other way counts as inactive or inconclusive.
Further: nearly all actives have a fitted effect of over 60% in size.

The test system of one assay is P93_24. Kind of assay: qHTS profiling for inhibitors of Plasmodium falciparum proliferation (AID 504749). As to conditions: P. falciparum in erythrocytes, SYBR Green DNA, 72 h; series mostly up to 28.7 µM. The method in brief: (§1)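 P. falciparum-infected erythrocytes (0.3% parasitemia, 2.5% hematocrit final) were exposed to compounds for 72 h at 37 C in 5% CO2, then lysed with SYBR Green buffer overnight at room temperature; parasite DNA fluorescence was normalized to artemisinin and DMSO controls.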
On the technique in general: In qHTS, concentration-response curves come from the screen itself.
Consider `CN=C(N)NCCCC(N)C(=O)O` (stereo not given), for which the Potency entry is “inactive”.
For `N[C@H](Cc1ccc(O)c(O)c1)C(=O)O`, the Potency entry was “inactive”.
As to `CN1C(=O)CCC1c1cccnc1` (stereo not given), the Potency entry is “inactive”.

The next assay relates to P94_40. Described as above. As to conditions: P. falciparum in erythrocytes, SYBR Green DNA, 72 h; series mostly up to 28.7 µM. The method in brief:
as §1
Turning to `CN=C(N)NCCCC(N)C(=O)O` (stereo not given), the Potency entry was “inactive”.
For `N[C@H](Cc1ccc(O)c(O)c1)C(=O)O`, the Potency entry is “inactive”.
As for `CN1C(=O)CCC1c1cccnc1` (stereo not given), the Potency result is “inactive”.

Another assay concerns PAD. The assay is described as above. As to conditions: P. falciparum in erythrocytes, SYBR Green DNA, 72 h; series mostly up to 28.7 µM. The method in brief: as §1
Take `CN=C(N)NCCCC(N)C(=O)O` (stereo not given): the Potency result is “inactive”.
With `N[C@H](Cc1ccc(O)c(O)c1)C(=O)O`, the Potency result is “inactive”.
For the compound `CN1C(=O)CCC1c1cccnc1` (stereo not given), the Potency entry was “inactive”.

The next assay relates to PC49. Described as above. The conditions noted are these: P. falciparum in erythrocytes, SYBR Green DNA, 72 h; series mostly up to 28.7 µM. The method in brief:
as §1
In the case of `CN=C(N)NCCCC(N)C(=O)O` (stereo not given), the Potency result was “inactive”.
Same read-out and setting: the entry for `N[C@H](Cc1ccc(O)c(O)c1)C(=O)O` is “inactive”; for `CN1C(=O)CCC1c1cccnc1` (stereo not given) it is “inactive”.

The test system of a further assay is SC27B. The description is as above. The conditions noted are these: P. falciparum in erythrocytes, SYBR Green DNA, 72 h; series mostly up to 28.7 µM. The method in brief: as §1
With `CN=C(N)NCCCC(N)C(=O)O` (stereo not given), the Potency result is “inactive”.
The same measure, in the same setting: the entry for `N[C@H](Cc1ccc(O)c(O)c1)C(=O)O` is “inactive”; for `CN1C(=O)CCC1c1cccnc1` (stereo not given) it is “inactive”.

Another assay deals with TAB109. Described as above. The conditions noted are these: P. falciparum in erythrocytes, SYBR Green DNA, 72 h; series mostly up to 28.7 µM. The method in brief:
as §1
In the case of `CN=C(N)NCCCC(N)C(=O)O` (stereo not given), the Potency entry is “inactive”.
On the same count and under the same terms, the entry for `N[C@H](Cc1ccc(O)c(O)c1)C(=O)O` is “inactive”; for `CN1C(=O)CCC1c1cccnc1` (stereo not given) it is “inactive”.

The next assay concerns TAB113. The description is as above. As to conditions: P. falciparum in erythrocytes, SYBR Green DNA, 72 h; series mostly up to 28.7 µM. The method in brief:
as §1
`CN=C(N)NCCCC(N)C(=O)O` (stereo not given): the Potency entry was “inactive”.
`N[C@H](Cc1ccc(O)c(O)c1)C(=O)O`: the Potency result was “inactive”.
On the same count and under the same terms, the value for `CN1C(=O)CCC1c1cccnc1` (stereo not given) was “inactive”.

The subject of a further assay is TAB165. Described as above. The conditions noted are these: P. falciparum in erythrocytes, SYBR Green DNA, 72 h; series mostly up to 28.7 µM. The method in brief:
as §1
As for `CN=C(N)NCCCC(N)C(=O)O` (stereo not given), the Potency entry is “inactive”.
On the same count and under the same terms, the entry for `N[C@H](Cc1ccc(O)c(O)c1)C(=O)O` is “inactive”; for `CN1C(=O)CCC1c1cccnc1` (stereo not given) it is “inactive”.

Tested on in a further assay: not listed separately
In words: qHTS assay to identify inhibitors of the type 1 interferon - major histocompatibility complex class I in skeletal muscle: Counter screen cell viability and HiBit confirmation (AID 1347412). The conditions noted are these: iHSKM muscle cells + IFN-b, HiBiT or CellTiter-Glo, 24 h; Viability; at 45.9 µM (top of the series). The method in brief: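 Myoblasts (C25cl48, HLA-B HiBiT) seeded in medium without dexamethasone, IFN-b 4 ng/ml added except unstimulated columns; 1 hr later compounds pinned (12-pt 1:3, top 46 uM final). Incubated 24 hrs, lysed 10 min, luminescence measured.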
Take `Nc1nc2c(c(=O)[nH]1)N1CN(c3ccc(C(=O)N[C@@H](CCC(=O)O)C(=O)O)cc3)CC1CN2` (stereo not given in full): the activity change, negative = inhibition was -12% (inactive).
Same read-out and setting: the figure for `Cc1c(C(=O)Nc2ccc(Oc3ccnc4[nH]cc(-c5ccccc5)c34)c(F)c2)c(=O)n(-c2ccc(F)cc2)n1C` is -7.02% (inactive); for `O=C1NC(=O)[C@@H](c2c[nH]c3ccccc23)[C@H]1c1cn2c3c(cccc13)CCC2` it is -10.9% (inactive); for `COC1CC(C(=O)c2ccc3c(N)ncc(-c4ccc(-c5cnn(C)c5)cc4)c3n2)C1` (stereo not given) it is 4.77% (inactive).
On the same count and under the same terms, the figure for `COc1cc(C(N)=O)ccc1NC(=O)[C@@H]1N[C@@H](CC(C)(C)C)[C@@]2(C(=O)Nc3cc(Cl)ccc32)[C@H]1c1cccc(Cl)c1F` is -16.3% (inactive); for `COc1nnc2ccc(N3CCC(c4ccc(OCCN5CCN(C)C(=O)[C@H]5C)cc4)CC3)nn12` it is 14.1% (inactive).
